From PubChem
PrP UTR inh: inhibition of PrP 5' UTR reporter expression. cell-based PrP 5' UTR mRNA reporter, plate reader. inhibition, % (concentration not given with the values). hit rate 0.35% among 340,000. AID 488862; in the data active = inhibition above about 52%; also: 0 = median of the neutral control wells
CCHF vOTU inh-1: CCHFV vOTU protease inhibition; Pep-AMC fluorescence; inhibition, % at 11.5 µM; hit rate 0.55% among 370,000; also: 0% = vehicle wells with enzyme and 100% = no enzyme wells
PrPC surface inh: reduces human prion protein on the cell surface; inhibition, % at 13.8 µM; hit rate 0.43% among 370,000; cell surface PrPC, TR-FRET read-out; AID 720596; in the data active = inhibition above about 24%; also: 0% = median of the test wells and 100% = reference compound wells
3CLpro inhibitor: SARS-CoV 3CLpro protease inhibition; P0C6X7; recombinant SARS-CoV 3CLpro, quenched FRET peptide cleavage; inhibition, % at 6 µM; hit rate 0.14% among 290,000; AID 1706; in the data active = inhibition above about 12%
CCHF vOTU inh-2: confirmation of CCHF virus vOTU protease inhibitors. inhibition, % at 11.5 µM. shares compounds with CCHF vOTU inh-1. Recombinant CCHFV vOTU, Pep-AMC fluorescence. hit rate 17% among 1,900. AID 686976
* = called active by the depositor; / = no result shown. Most compounds without a hit are left out; they make up all but 1.3% or so of the library. Rule as the data show it, unless noted: active = inhibition above about 30%; inactive = the rest.

SMILES	PrP UTR inh	CCHF vOTU inh-1	PrPC surface inh	3CLpro inhibitor	CCHF vOTU inh-2
Cc1[nH]n(-c2ccccc2)c(=O)c1C(c1cccc([N+](=O)[O-])c1)c1c(C)[nH]n(-c2ccccc2)c1=O	-28	41*	-8	-1	-13
CC1C/C(=C\c2ccccc2[N+](=O)[O-])c2nc3ccccc3c(C(=O)O)c2C1 (stereo unspecified)	-20	32*	-9	-2	-10
O=C(Cc1ccc(Cl)cc1)Nc1ccc(-c2nnc(-c3ccco3)o2)cc1	-22	7	0	-3	/
Cc1ccc([C@@H]2CC=C(C(=O)O)[C@H](c3ccc(Cl)cc3)N2S(=O)(=O)c2ccccc2C)cc1	0	33*	4	/	0
CN(C(=O)COC(=O)COc1ccc2ccccc2c1)c1c(N)n(Cc2ccccc2)c(=O)[nH]c1=O	6	30*	-5	/	-41
O=C(c1ccc(CSc2nc3ccncc3[nH]2)cc1)N1CCCCCC1	-11	1	10	3	/
O=C(COc1ccccc1[N+](=O)[O-])Nc1cccnc1	-42	9	-3	1	/
CC1CCC(NC(=O)C(NS(=O)(=O)c2cccc3nsnc23)C(C)C)CC1 (stereo unspecified)	-22	31*	-32	-1	-11
CCCNC1=C(N(C(C)=O)c2cccc(F)c2)C(=O)c2ccccc2C1=O	34	70*	-37	2	46*
CCOC(=O)c1c(C)[nH]c(C(=O)CN(C)CC(=O)Nc2ccccc2C(F)(F)F)c1C	-22	31*	-2	/	0
COC(=O)[C@]12CCCCC=C1N(CCC1=CCCCC1)C(=O)[C@H](CC(=O)NCCC(C)C)C2	/	44*	5	/	-6
CCOc1ccc(NC(=S)Nc2ccc3nsnc3c2)cc1	-42	118*	-13	0	92*
c1ccc2c(c1)NCC1CCCN21 (stereo unspecified)	-24	37*	-14	6	-1
O=S(=O)(c1ccc(F)cc1)N1CCN(c2ncnc3c2cnn3-c2ccccc2)CC1	-1	12	5	-4	/
CCOc1ccc(N=Cc2ccc([N+](=O)[O-])cc2)c(O)c1	/	35*	-4	/	-3
C=CCC(=O)N1CCCC(CCC(=O)NCc2ccccc2F)C1 (stereo unspecified)	0	-9	4	-1	/
CN(CC(=O)Nc1ccccc1Cl)C(=O)COC(=O)c1ccc([N+](=O)[O-])s1	-6	78*	-38	/	39*
CC(=O)C(C(C)=O)C1(O)C(=O)c2ccccc2C1=O	-10	101*	-1	8	-12
CC(=O)c1cc(Cl)ccc1OC(=O)c1ccco1	-24	7	-6	-2	/
CCn1c(COc2ccc3ccccc3c2C)nnc1SCC(=O)Nc1cccc(C(=O)O)c1	15	33*	-10	-2	4
O=C(c1cc2c(s1)CCCC2)N1CCN(Cc2ccc3c(c2)OCO3)CC1	5	11	-4	0	/
CCc1cc(CNC(=O)CC2C(=O)NCCN2Cc2ccc(-c3ccccc3)cc2)on1 (stereo unspecified)	-4	-6	2	4	/
COc1cc(C(c2c(C)[nH]n(-c3ccccc3)c2=O)c2c(C)[nH]n(-c3ccccc3)c2=O)cc(OC)c1OC	3	80*	2	-6	-4
CC(C)(C)c1cc(NC(=O)COC(=O)c2ccc(O)cc2O)n(-c2ccccc2)n1	-8	10	5	/	/
CCCCNC(=O)c1nc(C2CCN(S(=O)(=O)c3csc(C(=O)O)c3)CC2)oc1-c1ccccc1	/	30*	-1	/	4
SMILES	PrP UTR inh	CCHF vOTU inh-1	PrPC surface inh	3CLpro inhibitor	CCHF vOTU inh-2
O=c1oc2ccccc2c(Nc2ccccc2O)c1[N+](=O)[O-]	-8	3	-10	-3	/
CN(CC(=O)Nc1ccc2c(c1)OCCO2)CC(=O)Nc1ccc(F)c(F)c1F	-8	14	-4	/	/
COc1ccc(S(=O)(=O)N2CCN(Cc3ccc(Cl)cc3)CC2)cc1	-18	33*	1	-1	0
CCCCC[C@H](C)N1C[C@@H](COCc2ccccc2)Oc2cc(N3CC[C@H](O)C3)ccc2S1(=O)=O	/	40*	0	/	3
Cc1cnc(C=NNC(N)=S)c2cccc(N)c12	10	45*	-2	/	73*
CCS(=O)(=O)c1ccc(O)c(NC(=O)c2cc(-c3ccccn3)nc3ccccc23)c1	-1	32*	-5	/	-17
CC(C)n1c(SC2C(=O)CC(C)(C)CC2=O)nc2c1c(=O)n(C)c(=O)n2C	-8	30*	3	0	-11
O=C(C1COc2ccccc2O1)N1CCN(c2ccccc2O)CC1 (stereo unspecified)	-5	3	-3	/	/
Cc1ccc(S(=O)(=O)CCC(=O)NCCc2ccccc2)cc1	-19	-8	-5	-5	/
CCCC(=O)NC(c1ccc(N(C)C)cc1)c1ccc2cccnc2c1O (stereo unspecified)	37	2	21	0	/
CC1=C(C(=O)Nc2ccc([N+](=O)[O-])cc2)C(c2cccc(C(F)(F)F)c2)NC(=S)N1c1ccccc1 (stereo unspecified)	-26	31*	-1	-2	-16
C(=N\Nc1ncnc2sc3c(c12)CCC3)/c1cccs1	-11	5	24	5	/
CN(C)c1ccc(-c2[nH][nH]c(=O)c2NC(=O)c2ccccn2)cc1	/	113*	1	/	2
O=C(O)c1ccc(Cl)c(S(=O)(=O)N(Cc2ccccc2)c2ccc(Cl)cc2)c1	-5	31*	0	8	14
CC(=O)N(C)c1ccc(OCC(O)Cn2c(C)nc3ccccc32)cc1 (stereo unspecified)	-14	-6	10	-2	/
Nc1c(N(Cc2ccco2)C(=O)COc2ccccc2Cl)c(=O)[nH]c(=O)n1Cc1ccccc1	-16	31*	0	/	-15
CCN(CC)c1ccc(NC2=C(Cl)C(=O)c3ccccc3C2=O)cc1	-8	/	/	3	/
CCCc1cn(CC(C)n2c(=O)c3ccccc3n2Cc2cc(C(C)C)no2)nn1 (stereo unspecified)	/	-17	0	/	/
CCCN(CC(=O)Nc1ccccc1C)C(=O)C1CCN(S(=O)(=O)c2ccc3c(c2)OCCO3)CC1	-14	35*	-6	/	-13
N#Cc1c(N)n(-c2ccccc2N)c2nc3ccccc3nc12	-17	65*	-9	4	65*
COCCN(C(=O)CSc1nn(-c2ccc(F)cc2)c(=S)s1)c1c(N)n(CC(C)C)c(=O)[nH]c1=O	-8	5	11	/	/
CCCc1sc(N)nc1-c1ccc(C)cc1	-12	33*	-2	3	-15
CC(=O)c1cccc(CN2CCC(n3nccc3NC(=O)CCOc3ccccc3)CC2)c1	-12	-3	-6	5	/
CCSC1=N/C(=C\c2ccccc2)C(=O)N1c1ccc(OC)cc1	-13	30*	-2	5	-11
Cc1ccc([N+](=O)[O-])cc1S(=O)(=O)Nc1cccc(S(=O)(=O)Nc2ccccc2C(=O)O)c1	-1	21	2	/	/
SMILES	PrP UTR inh	CCHF vOTU inh-1	PrPC surface inh	3CLpro inhibitor	CCHF vOTU inh-2
Cc1c(CN2CCCC(C)C2)c(O)n(CCO)c(=O)c1C#N (stereo unspecified)	-25	13	-5	2	/
Cc1cccc(-c2noc(CCC(=O)Nc3ccccc3)n2)c1	-11	-12	6	-1	/
O=c1c2[nH]c3ccc(F)cc3c2ncn1C1CCCCC1	-55	-3	1	-2	/
CCOC(=O)/C(=N\Nc1ccccc1)N1CC1	-38	6	6	5	/
CCOc1ccc(NC(=O)COc2cccc3cccnc23)cc1S(=O)(=O)N1CCCC1	/	3	-1	/	/
Cc1ccc(NC2=C(Cl)C(=O)c3ccccc3C2=O)cc1	-60	-5	-6	-4	/
COc1cccc(Nc2nc(C(N)CC(C)C)cs2)n1 (stereo unspecified)	/	16	3	/	/
